TDP1 cell CPT – DT40-hTDP1 cell growth loss with CPT; chicken DT40 Tdp1-/-;hTDP1 cells + 20 nM CPT, ATP luminescence, 48 h; Potency, µM (series often up to 46.2 µM), inactives show at the highest dose activity change, negative = growth inhibition, most hits filed as inhibitors; 420,000 tested, 12% active; note: potency is the fitted concentration of half-maximal effect; % is set by controls: 0 for no effect and ±100 for the full control effect; nearly all actives have a fitted effect of over 55% in size
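Chicken DT40 Tdp1-/- cells stably complemented with human TDP1 were seeded at 400 cells/well in medium containing 20 nM camptothecin, exposed to pin-transferred compounds, and grown at 37 °C for at least 48 hr. Viability was read as ATP luminescence.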
HepG2 tox – HepG2 cytotoxicity, counter-screen for TGF-b inhibitors; HepG2 CAGA-GFP viability, ATP luminescence, 18 h; Potency, µM (doses to about 46.1 µM), without a hit: at the top dose activity change, negative = cytotoxicity, usual class: cytotoxic; 410,000 tested, 0.76% active; note: potency is the fitted concentration of half-maximal effect
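CellTiter-Glo luminescence gave cytotoxicity after 18 hours at 37 degrees C. The cells were HepG2 CAGA-GFP in 1% FBS DMEM, stimulated with 500 pg/mL TGF-beta after compound addition. %Activity was normalised to no-cell wells (complete cell-killing) and DMSO (no toxicity), and curves were fitted and classified.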
DT40 TDP1 no CPT – qHTS for Inhibitors of human tyrosyl-DNA phosphodiesterase 1 (TDP1): qHTS in cells in absence of CPT; Potency, µM (titrated, usually from 46.2 µM), for the others: at the highest dose activity change, negative = growth inhibition, most hits filed as inhibitors; DT40 Tdp1-/- hTDP1 cells, no CPT, ATP luminescence, 48 h; 420,000 tested, 15% active; note: potency is the fitted concentration of half-maximal effect; % is set by controls: 0 for no effect and ±100 for the full control effect; nearly all actives have a fitted effect of over 55% in size
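Seeded 400 DT40-hTDP1 cells/well (vehicle DMSO, no 20 nM CPT); pinned compounds; ≥48 hr at 37 °C; CellTiter-Glo luminescence as viability measure.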
ASM inhibitor – inhibitors of human secretory acid sphingomyelinase; P17405; placental ASM, HMU-PC fluorogenic substrate, 60 min; Potency, µM (top dose mostly 57.5 µM), for inactives: top-dose activity change, negative = inhibition, actives largely listed as inhibitors; 340,000 tested, 0.006% active; note: potency is the fitted concentration of half-maximal effect
Target sequence (P17405 47-631 limits assumed): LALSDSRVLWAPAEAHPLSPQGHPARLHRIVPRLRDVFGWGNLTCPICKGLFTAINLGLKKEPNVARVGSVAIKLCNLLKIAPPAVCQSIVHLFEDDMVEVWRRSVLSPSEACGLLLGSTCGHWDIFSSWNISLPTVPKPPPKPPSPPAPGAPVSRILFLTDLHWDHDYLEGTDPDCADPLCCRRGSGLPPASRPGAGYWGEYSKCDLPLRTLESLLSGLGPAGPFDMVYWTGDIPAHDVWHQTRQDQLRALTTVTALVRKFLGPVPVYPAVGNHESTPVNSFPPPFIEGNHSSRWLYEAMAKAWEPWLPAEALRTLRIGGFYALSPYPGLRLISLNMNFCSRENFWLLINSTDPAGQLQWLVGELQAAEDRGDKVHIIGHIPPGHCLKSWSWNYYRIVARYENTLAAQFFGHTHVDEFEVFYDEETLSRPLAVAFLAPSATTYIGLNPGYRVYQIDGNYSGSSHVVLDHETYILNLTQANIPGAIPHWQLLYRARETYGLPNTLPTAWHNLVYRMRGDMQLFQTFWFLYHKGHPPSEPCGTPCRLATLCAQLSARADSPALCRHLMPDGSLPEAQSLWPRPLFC
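Fluorescence read-out (Ex 386 nm, Em 447 nm) after stopping the reaction at pH 10. Enzyme: ASM from human placenta; substrate HMU-PC0, 9 uM final; 60 min, 37 °C. Compound preincubation 10 min, ambient temperature.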
IL-1B inflam inh – inhibitors of inflammasome signaling (IL-1 beta secretion); THP-1 LPS/ATP IL-1B secretion, AlphaLISA, 16 h; stronger effect = lower value; activity change, % at 57.5 µM; 360,000 tested, 4.7% active; AID 743279; in the data active = activity change below about -50%; inconclusive = mostly about -30% to -49%; note: % is set by controls: 0 for no effect and ±100 for the full control effect
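Secreted IL-1B measured by AlphaLISA bead assay after 16 h compound exposure of THP-1 cells; compounds (final up to 57.5 uM) added 1 h before LPS (250 ng/mL) and ATP (1.25 mM) stimulation; lower signal means less secretion.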
TGFb SMAD3 inh – inhibitors of TGF-b signaling | HepG2 CAGA-GFP TGF-b/SMAD3 reporter, GFP fluorescence, 18 h; TGF-beta stimulated, 500 pg/mL final | Potency, µM (series often up to 46.1 µM), without a hit: at the top dose activity, negative = inhibition, usual class: inhibitors | 410,000 tested, 1.2% active | AID 588855; note: potency is the fitted concentration of half-maximal effect; % is set by controls: 0 for no effect and ±100 for the full control effect; nearly all actives have a fitted effect of over 65% in size
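Inhibition of TGF-beta-driven CAGA-GFP reporter expression in HEPG2 cells is measured by cellular GFP fluorescence after 18 h stimulation with 500 pg/mL recombinant TGF-beta in 1% FBS medium at 37 degrees C.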
Starred values were filed as active, the others as inactive; u = inconclusive; x = no result shown. This is a sample that favours compounds with a hit; in the whole collection about 19% have one here. Unless noted, calls come from the whole dose curve; as a rule, active = well fitted curve in the direction sought with a large enough effect; inconclusive = small, poorly fitted or top-dose-only effect, or another doubt; inactive = no such curve, though single readings can be large; an effect the other way counts as inactive or inconclusive.

SMILES	TDP1 cell CPT	HepG2 tox	DT40 TDP1 no CPT	ASM inhibitor	IL-1B inflam inh	TGFb SMAD3 inh
CCOC(=O)c1cc(S(=O)(=O)N2CCN(c3ccccc3OC)CC2)[nH]n1	-15%	-7%	-17%	x	x	-26%
Cc1cc(C)c(C#N)c(SCc2ccc([N+](=O)[O-])cc2)n1	1%	13%	23%	-3%	-10	-3%
CCN(CC)CCn1c2ccccc2c2cnc(N)c(C#N)c21	u	-6%	21µM*	0%	-104*	-12%
Cc1cc(-c2cccc([N+](=O)[O-])c2)nc2ccccc12	15%	15%	-11%	-5%	10	-3%
COc1ccc(N(CC(=O)NCc2ccco2)S(=O)(=O)c2ccc(C)cc2)cc1OC	2%	-3%	-38%	2%	13	2%
Cc1ccc(C2(CC(=O)Nc3nccs3)CCOC(C(C)C)C2)cc1 (stereo not given)	1%	7%	-8%	0%	0	-10%
CC(=O)OC(C[N+]1(C)CCCCCC1)c1ccccc1 (stereo not given)	0%	-3%	2%	2%	-5	-5%
CC1(C)Cc2c(sc(NC(=O)c3ccc(C(=O)c4ccccc4)cc3)c2C(N)=O)C(C)(C)N1	u	18µM*	u	u	-102*	u
CCOC(=O)C1CCN(C(=O)Cn2cnc3sc(C)c(S(=O)(=O)N4CCCCC4)c3c2=O)CC1	3%	20%	3%	-2%	-11	7%
Cc1ccc2c(c1)C(=O)C(=O)N2Cc1ccc(OC(C)C)cc1	0.0073µM*	-48%	0.058µM*	x	x	10µM*
CCOc1ccc2nc(NC(=O)CSc3nc4cccnc4n3C)sc2c1	8.2µM*	-1%	3.3µM*	-2%	-11	-16%
COc1ccc(NC(=O)C[C@H]2C(=O)N(c3ccc(OC)cc3)C[C@@H]2c2ccc(Br)cc2)cc1	u	-35%	23µM*	x	-26	-1%
Cc1nnc(N/N=C/c2cccc(OCc3ccc(Cl)c(Cl)c3)c2)n1N	u	-104%	u	u	-84*	22µM*
COc1ccccc1NC(=O)c1cc(C(=O)Nc2ccccc2OC)cc([N+](=O)[O-])c1	-4%	14%	6%	-2%	17	-3%
O=C(Nc1ccc(-n2nncc2-c2ccccc2)cc1)c1ccccc1	7%	4%	-25%	x	x	32%
O=C(Nc1ccncc1)Nc1ccc(Br)cc1Cl	21µM*	-33%	u	-2%	-94*	u
S=C(Nc1ccc(Nc2ccccc2)cc1)Nc1ccccn1	6.5µM*	-3%	6.5µM*	-12%	u	u
Cc1ccc(NC(=O)c2sc3nc(N4CCOCC4)c4c(c3c2N)CCCC4)cc1	-9%	-13%	u	x	-23	-15%
O=C(c1ccc(F)cc1)C1CCN(C(=O)c2c(F)cccc2F)CC1	15%	-10%	-17%	3%	-25	-1%
CCn1c(SCC(=O)c2ccccc2)nnc1-c1cccs1	-19%	1%	-7%	-1%	-6	-4%
COc1ccc(CCNC(=O)CCn2c(=O)c3ccccc3n(Cc3ccccc3F)c2=O)cc1OC	15µM*	-2%	12µM*	x	x	-20%
Cc1ccc(S(=O)(=O)Nc2ccc3c(c2)n(C)c(=O)n3C)c(C)c1	u	-4%	21µM*	-3%	38	8%
CCOc1ccc(S(=O)(=O)Nc2ccc3c(c2)c(C(C)=O)c(C)n3S(=O)(=O)c2ccc(OCC)cc2)cc1	21µM*	-12%	5.2µM*	x	x	11µM*
Cc1ccc(S(=O)(=O)N(C)c2ccc(C(=O)N3CCc4ccccc4C3)cc2)cc1	u	-16%	u	0%	-62*	u
CN(C)c1ncc2nc(-c3cccc(C#N)c3)c(=O)n(C)c2n1	-4%	x	26%	x	x	x
